Among the data in PubChem BioAssay (EPA / NIEHS) are outcome values, retold here.

Calls of active or inactive are those of the source. Rule for the calls: active = hit-call score of the fitted dose curve at least 0.9, where 1 is the maximum; inactive = score below 0.9.

This assay can be described thus: BSK_KF3CT_SRB: Viability Assessment in the BioMAP Diversity Plus: KF3CT Assay (AID 2283069).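 Note: read 24 h after compound addition; fitted for both signal gain and loss against DMSO baseline.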 To be noted: primary human keratinocytes with fibroblasts. The procedure, abridged: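 Overt cytotoxicity is assessed as total protein by sulforhodamine B staining in parallel human skin co-cultures at 24 h after dosing. DMSO serves as negative control and baseline.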
`OCc1c[nH]c2ccccc12`: the result was inactive. For the compound `c1ccc2cc3ccccc3cc2c1`, the outcome was inactive. In the case of `COc1cc(C(C)C)c2c(c1)S(=O)(=O)N(COc1cc(=O)n3cccc(OCCN4CCCCC4)c3n1)C2=O`, the outcome was inactive. Regarding `O=S(=O)(O)CCC(F)(F)C(F)(F)C(F)(F)C(F)(F)C(F)(F)C(F)(F)F`, the result was inactive.

`Cc1nccn1-c1ccc(Sc2cccc(C3(C(N)=O)CCOCC3)c2)cc1`: the result was inactive.

As for `CC(C)CC(C)O` (configuration not stated), the result was inactive. With `NC(=O)NN=Cc1ccc([N+](=O)[O-])o1`, the result was inactive.

With `c1ccc(C(O[C@@H]2CCCN(CCc3ccc4c(c3)OCO4)C2)c2ccccc2)cc1`, the outcome was inactive. For `CCCCOC(=O)c1ccccc1`, the result was inactive. As to `FC(F)(F)C(F)(F)C(F)(F)C(F)(F)C(F)(F)C(F)(F)I`, the outcome was inactive. Regarding `NC(=O)N1c2ccccc2C=Cc2ccccc21`, the result was inactive. Take `Cc1nc(-c2ccccn2)ncc1C(=O)Nn1cc(C)c2cc(F)ccc21`: the outcome was inactive.

Turning to `O=C(O)[C@H](O)[C@@H](O)C(=O)O`, the outcome was inactive. Regarding `Cc1cccc(O)c1C`, the result was inactive. Consider `C[Si](C)(C)C(F)(F)C(F)(F)C(F)(F)F`, for which the result was inactive. Consider `CCOC(N)=O`, for which the outcome was inactive. Consider `OC[C@H]1O[C@@H]2O[C@H]3[C@H](O)[C@@H](O)[C@@H](O[C@H]4[C@H](O)[C@@H](O)[C@@H](O[C@H]5[C@H](O)[C@@H](O)[C@@H](O[C@H]6[C@H](O)[C@@H](O)[C@@H](O[C@H]7[C@H](O)[C@@H](O)[C@@H](O[C@H]1[C@H](O)[C@H]2O)O[C@@H]7CO)O[C@@H]6CO)O[C@@H]5CO)O[C@@H]4CO)O[C@@H]3CO`, for which the result was inactive. For the compound `COc1cc2c(c(OC)c1OC)-c1ccc(OC)c(=O)cc1[C@@H](NC(C)=O)CC2`, the outcome was inactive. For the compound `OCCC(F)(F)C(F)(F)C(F)(F)C(F)(F)F`, the outcome was inactive. The value for `O=C(O)c1cccc(C(=O)O)c1` was “inactive”; that for `CNC(C)=O` was “inactive”; that for `CCCCCCCC1CCC(=O)O1` (configuration not stated) was “inactive”. Regarding `O=C1CN(N=Cc2ccc([N+](=O)[O-])o2)C(=O)N1`, the result was inactive. Take `COS(C)(=O)=O`: the result was inactive. The value for `S=P(N1CC1)(N1CC1)N1CC1` was “inactive”; that for `C[C@@H](Oc1ccc(CNC(=O)c2cccnc2Oc2ccc3c(c2)OCO3)c(F)c1)C(=O)O` was “inactive”; that for `O=c1[nH]cnc2c1ncn2[C@H]1CC[C@@H](CO)O1` was “inactive”.
